Test results as given in PubChem BioAssay (EPA / NIEHS).
Calls of active or inactive are those of the source. How the source made its calls: active means hit-call score of the fitted dose curve at least 0.9, where 1 is the maximum; inactive means score below 0.9.

Tests used:
[1] = APR_HepG2_CellLoss_72hr: Apredica 72-hour HepG2 Assay for Cell Loss (AID 2282915); conditions: high-content imaging
How it was run: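 HepG2 cells were exposed for 72 hr to compounds at 0.39–200 uM (ten concentrations, duplicate) in 0.5% v/v final DMSO. Nuclei were stained with Hoechst 33342 after 3.7% formaldehyde fixation, imaged at 20x, and counted; fits bidirectional versus DMSO.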

[2] = APR_HepG2_P-H2AX_72hr: Apredica 72-hour HepG2 Assay for H2AX Phosphorylation (AID 2282916); conditions: imaging, actives raise or lower the signal;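 further: phospho-histone H2A.x immunostain intensity per cell marking DNA damage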
How it was run: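 Readout: phospho-H2A.x immunofluorescence (FITC secondary) plus Hoechst nuclear stain, high-content imaging at 20x, six fields/well. HepG2, 72 hr compound exposure, 0.39–200 uM, final DMSO 0.5% v/v. Gain or loss fitted relative to DMSO baseline.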

[3] = APR_HepG2_MitoMembPot_72hr: Apredica 72-hour HepG2 Assay for Mitochondrial Membrane Potential (AID 2282917); conditions: imaging, actives raise or lower the signal
How it was run: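 HepG2 cells exposed 72 h to compounds at 0.39–200 uM (0.5% v/v DMSO, duplicates); MitoTracker Red CMXRos 250 nM loaded 30 min before 3.7% formaldehyde fixation, imaged by HCS fluorescence. Bidirectional fit versus DMSO.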

[4] = APR_HepG2_MitoticArrest_72hr: Apredica 72-hour HepG2 Assay for Mitotic Arrest (AID 2282918); conditions: high-content imaging, actives raise or lower the signal
How it was run: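 High-content imaging of fixed human HepG2 cells after 72 h compound exposure (0.39–200 uM, duplicates, 0.5% DMSO); mitotic arrest scored from phospho-histone H3 and nuclear Hoechst staining relative to DMSO.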

[5] = APR_HepG2_MicrotubuleCSK_72hr: Apredica 72-hour HepG2 Assay for Microtubule CSK Stabilty (AID 2282919); conditions: HepG2 microtubule cytoskeleton, high-content imaging, actives raise or lower the signal
How it was run: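 Ten-point dosing (0.39–200 uM, 0.5% DMSO) of HepG2 for 72 hr, with taxol as the cytoskeletal positive control. The cells were formaldehyde-fixed and then stained with alpha-tubulin/Cy5 and Hoechst. Imaging at 20x used a −2 um Z offset for tubulin.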

[6] = APR_HepG2_P-H2AX_24hr: Apredica 24-hour HepG2 Assay for H2AX Phosphorylation (AID 2282920); conditions: high-content imaging, actives raise or lower the signal
How it was run: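 High-content imaging of phospho-histone H2A.x immunofluorescence, nuclei counterstained with Hoechst 33342, in fixed HepG2 cells. Compounds ran 0.39–200 uM in duplicate for 24 h, final DMSO 0.5%. Signal change fitted both directions against DMSO.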

[7] = APR_HepG2_StressKinase_72hr: Apredica 72-hour HepG2 Assay for Stress Kinase (AID 2282921); conditions: HepG2 stress kinase (phospho-c-Jun) imaging, actives raise or lower the signal
How it was run: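 Phospho-c-Jun immunofluorescence measured by high-content imaging at 20x, six fields per well; bidirectional curve fitting against DMSO as baseline. Dosing: 0.39–200 uM, 72 h, 0.5% DMSO final.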

[8] = APR_HepG2_p53Act_72hr: Apredica 72-hour HepG2 Assay for p53 Activation (AID 2282923); conditions: high-content imaging, actives raise or lower the signal;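 further: average cellular p53 protein immunofluorescence intensity in HepG2 cells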
How it was run: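 Readout: p53 immunofluorescence quantified by automated high-content imaging at 20x, six fields per well, nuclei located via Hoechst. Dosing ran 72 hr over ten concentrations from 0.39 to 200 uM; bidirectional curve fitting against DMSO baseline.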

[9] = APR_HepG2_MitoMass_72hr: Apredica 72-hour HepG2 Assay for Mitochondrial Mass (AID 2282924); conditions: high-content imaging, actives raise or lower the signal;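 further: MitoTracker Red CMXRos stain intensity per cell imaged as mitochondrial mass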
How it was run: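 Steps: treat HepG2 72 hr (0.39–200 uM, duplicate wells); load MitoTracker Red CMXRos, 250 nM, 30 min; fix with 3.7% formaldehyde, permeabilise with 0.5% Triton X-100; capture images, nuclei via Hoechst 33342; fit bidirectionally against DMSO.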

SMILES	AC50 [1]	outcome [2]	outcome [3]	outcome [4]	AC50 [5]	AC50 [6]	outcome [7]	outcome [8]	outcome [9]	outcome [1]	outcome [5]	outcome [6]	AC50 [2]	AC50 [9]
CC(C)N1C(=O)N(c2ccccc2)CSC1=NC(C)(C)C	42.5 µM (active)	inactive	inactive	inactive	32.6 µM (active)	111 µM (active)	inactive	inactive	inactive	–	–	–	–	–
N#CN=C1SCCN1Cc1ccc(Cl)nc1	–	inactive	inactive	inactive	–	–	inactive	inactive	inactive	inactive	inactive	inactive	–	–
CCOc1nc(C(Cl)(Cl)Cl)ns1	–	inactive	inactive	inactive	–	–	inactive	inactive	inactive	inactive	inactive	inactive	–	–
COP(=O)(OC)O/C(C)=C/C(=O)N(C)C	–	inactive	inactive	inactive	–	–	inactive	inactive	inactive	inactive	inactive	inactive	–	–
CCNC(=O)NC(=O)C(C#N)=NOC	–	inactive	inactive	inactive	–	–	inactive	–	inactive	inactive	inactive	inactive	–	–
COCc1cnc(C2=NC(C)(C(C)C)C(=O)N2)c(C(=O)O)c1 (stereo unspecified)	–	inactive	inactive	inactive	–	–	inactive	–	inactive	inactive	inactive	inactive	–	–
N#Cc1c[nH]cc1-c1cccc2c1OC(F)(F)O2	13 µM (active)	–	inactive	inactive	19.3 µM (active)	–	inactive	inactive	–	–	–	inactive	16.1 µM (active)	3.5 µM (active)
Cc1cc(C)nc(Nc2ccccc2)n1	46.3 µM (active)	inactive	inactive	inactive	–	–	inactive	inactive	inactive	–	inactive	inactive	–	–
Cc1nc(N(C)C)nc(OC(=O)N(C)C)c1C	–	inactive	inactive	inactive	–	–	inactive	–	inactive	inactive	inactive	inactive	–	–
CCOP(=O)(OCC)Oc1nc(Cl)c(Cl)cc1Cl	–	inactive	inactive	inactive	–	–	inactive	inactive	inactive	inactive	inactive	inactive	–	–
O=c1n(Cl)c(=O)n(Cl)c(=O)n1Cl	–	inactive	inactive	inactive	–	–	inactive	inactive	inactive	inactive	inactive	inactive	–	–
CC(C)Nc1nc(Cl)nc(NC(C)C)n1	–	inactive	inactive	inactive	–	–	inactive	inactive	inactive	inactive	inactive	inactive	–	–
CC(C)C1(C)N=C(c2ncccc2C(=O)O)NC1=O (stereo unspecified)	–	inactive	inactive	inactive	–	–	inactive	inactive	inactive	inactive	inactive	inactive	–	–
CC(C)(C)C(=O)C(Oc1ccc(Cl)cc1)n1cncn1 (stereo unspecified)	78.6 µM (active)	inactive	inactive	inactive	–	–	inactive	inactive	inactive	–	inactive	inactive	–	–
CC1(C)CON(Cc2ccccc2Cl)C1=O	–	inactive	inactive	inactive	–	–	inactive	inactive	inactive	inactive	inactive	inactive	–	–
CC(C)Oc1cccc(NC(=O)c2ccccc2C(F)(F)F)c1	131 µM (active)	inactive	inactive	inactive	100 µM (active)	–	inactive	inactive	inactive	–	–	inactive	–	–
